PubChem BioAssay AID893 (National Center for Advancing Translational Sciences (NCATS), 2007)
About 5,700 (7.6%) of roughly 75,000 compounds were called active. Inconclusive results (about 7%) are left out. For the sample, actives were picked, then their nearest neighbours and some compounds at random. Unmarked numbers belong to inactive results. Calls come from the whole dose curve; as a rule, active = well fitted inhibition curve with a large enough effect; inconclusive = small, poorly fitted or top-dose-only effect; inactive = no such curve, though single readings can be large or run the other way.

What follows are compounds tested against 3-hydroxyacyl-CoA dehydrogenase type-2 (Homo sapiens) (UniProt Q99714) (assay: qHTS Assay for Inhibitors of HSD17B4, hydroxysteroid (17-beta) dehydrogenase 4). Conditions: recombinant HSD17B10, NADH fluorescence kinetic; series mostly up to 57.1 µM; activity change, negative = inhibition: at the top concentration.
Summary of the method: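 His-tagged E. coli-expressed HADH2 at 20 nM in 100 mM Tris-HCl pH 9.0 with 0.01 % Tween-20, preincubated 15 min with compound at room temperature. Reaction with 1 mM NAD+ and 90 uM beta-hydroxybutyryl coenzyme A; NADH fluorescence (360/450 nm) read kinetically over 4 min, last minus first point.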
% is set by controls: 0 for no effect and ±100 for the full control effect; potency is the fitted concentration of half-maximal effect.
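Note: the protocol describes HADH2 (HSD17B10) and not the HSD17B4 of the title; nearly all actives have a fitted effect of over 70% in size.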

| SMILES | activity change, negative = inhibition | Potency |
| --- | --- | --- |
| CCOC(=O)c1cccc(NC(=O)CN(c2ccc(C)cc2)S(=O)(=O)c2c(C)noc2C)c1 | 5.58% |  |
| Cc1ccc(Nc2cc(=O)n(C3CCCCC3)c(=O)[nH]2)cc1C | 0.726% |  |
| O=C(CC1Nc2ccccc2NC1=O)Nc1ccccc1 (stereo not drawn) |  | 25.1 µM (active) |
| CCCCOCCCNC(=O)c1ccccc1OCC | 1.37% |  |
| CCOc1ccccc1N(CC(=O)Nc1ccccc1C(=O)OC)S(C)(=O)=O | -13.6% |  |
| Brc1cc(Br)c(Oc2cc(Br)c(Br)cc2Br)cc1Br | -9.08% |  |
| C[N+](C)(C)CCCCCNCC12CC3CC(CC(C3)C1)C2 | 3.87% |  |
| COc1ccc(C(c2nnnn2C2CCCCC2)N2CCN(c3ccccc3F)CC2)cc1 (stereo not drawn) | 13.6% |  |
| O=C(O)[C@H](CCc1ccccn1)c1ccccc1 | 1.79% [at 11.4 µM] |  |
| Cc1ccccc1NC(=O)Cc1nnc(SCC(=O)N2CCN(c3ccccc3)CC2)n1C | -23.9% |  |
| CC1(C)OC2CC3C4CCC5=CC(=O)CCC5(C)C4(F)C(O)CC3(C)[C@]2(C(=O)CCl)O1 (stereo partly drawn) | -11.4% |  |
| O=C(c1cccc(C(=O)N2CCc3ccccc32)n1)N1CCc2ccccc21 | 0.85% |  |
| CC/C(=N\O)C(C)(C)/[N+]([O-])=C/c1ccc(Br)cc1 | 15.6% |  |
| CC1=C(C(=O)Nc2ccc(Cl)cc2)C(c2ccco2)NC(=O)N1 (stereo not drawn) | -1.26% |  |
| COc1ccc(CCN(Cc2cc3cccc(C)c3[nH]c2=O)C(=O)N2CCCC2)cc1OC | -9.05% |  |
| C/C=C1\C(=O)C[C@@H]2[C@@H]3CCC4=CC(=O)CC[C@@]4(C)[C@H]3CC[C@@]12C | -3.31% |  |
| COCC(C)N=CC1=C(O)CC(C)(C)CC1=O (stereo not drawn) | 1.61% |  |
| O=C(O)C(O)[C@@](O)(Cc1ccc(O)cc1)C(=O)O (stereo partly drawn) | -0.363% |  |
| Nc1nonc1-c1nc2ccccc2n1CCC(=O)O | -8.8% |  |
| COCCNc1nc(-n2nc(C)cc2C)nc2sc3c(c12)CCCC3 |  | 25.1 µM (active) |
| Cc1nc2cnc(N3CCN(C)CC3)nc2n(CCC#N)c1=O |  | 31.6 µM (active) |
| CC1(C)Cc2cccc(OCC(=O)Nc3nccs3)c2O1 | 12.3% |  |
| CCC1=[N+]([O-])C(C)(/C(C)=N\O)N(O)C1(C)C (stereo not drawn) | -3.53% |  |
| Cc1cc(C(=O)COC(=O)CCCN2C(=O)c3ccccc3C2=O)c(C)n1C | -0.506% |  |
| CC(C)Cn1c(N)c(C(=O)NCc2cccs2)c2nc3ccccc3nc21 |  | 15.8 µM (active) |
| C/C(=C\C(=O)c1cccnc1)Nc1ccc(C)c(C)c1 | -6.77% |  |

| SMILES | activity change, negative = inhibition | Potency |
| --- | --- | --- |
| CC(C)(C)[Si](OCC[C@@H]1C[C@@]1(C)[C@@H](NP(=O)(c1ccccc1)c1ccccc1)c1ccccc1)(c1ccccc1)c1ccccc1 | -19.1% |  |
| COCCn1c(=O)c(-c2ccc(OC)cc2)nc2cnc(Oc3cccc(Cl)c3)nc21 | -646% [at 57.1 µM, above what the read-out allows, likely interference] |  |
| Cc1ccc(OCc2nc(C#N)c(N3CCCC3)o2)cc1 | -5.17% |  |
| Cc1ccc(-c2nc(CS(=O)CC(=O)NC3CCCC3)c(C)o2)cc1 (stereo not drawn) | -6% |  |
| Cc1nc(Nc2ccc3c(c2)OCCO3)c2nnn(Cc3ccccc3Cl)c2n1 |  | 31.6 µM (active) |
| CCC1=C(OC(=O)N(CC)CC)N2C(=O)OC(=NCC3CC3)[C@]2(C)[C@H]2C1=CC[C@H]1C(=O)N(CC(=O)OC)C(=O)[C@H]12 | -1.94% |  |
| CCC1(C)CC(=O)NC1=O (stereo not drawn) | -1.08% |  |
| C=CCc1cccc2cc(C(=O)N3CCN(C(=O)OCC)CC3)c(=O)oc12 |  | 25.1 µM (active) |
| CSc1cccc(NC(=O)CSc2ccccc2)c1 | -27.3% |  |
| CCNCCCNCCCNCCCNCC | 7.38% |  |
| O=C(Nc1cccc2c1CCCC2)C1CCN(C(=O)NC2CCCCC2)CC1 | -3.12% |  |
| Cc1csc(-c2nc3ccccc3n2C)n1 |  | 31.6 µM (active) |
| COc1ccccc1N1CCN(C[C@@H]2CN3C(=O)N(C)c4ccccc4C3=N2)CC1 | -1.78% |  |
| COCCCNC(=O)COc1cc(C)c(Cl)c(C)c1 | 0.176% |  |
| Oc1c(CN2CCOCC2)ccc(CN2CCOCC2)c1O | -11.5% [at 11.4 µM] |  |
| c1ccc(-c2cc(-c3nnc4sc(-c5ccccn5)nn34)[nH]n2)cc1 |  | 31.6 µM (active) |
| COC(=O)[C@@H]1C[C@H]2CC[C@H](O)C[C@H]2N1Cc1ccc(N2CCN(C)CC2)cc1 | 3.6% |  |
| CC1CCCCC1NC(=O)CCS(=O)(=O)c1cccc2nonc12 (stereo not drawn) | -8.2% |  |
| Cc1ccccc1NC(=O)NCc1ccco1 | -0.0132% |  |
| O=c1c2ccccc2oc2nc(C3CCCCC3)n(Cc3ccco3)c(=O)c12 | -7.64% |  |
| CCc1nc2oc3ccccc3c(=O)c2c(=O)n1Cc1ccc(OC)cc1 | -5.68% |  |
| COc1ccc(C(=O)N2CCC(C(=O)Nc3cccc(C)c3)CC2)cc1OC | 3.62% |  |
| c1ccc(-n2ncc(-c3nn[nH]n3)n2)cc1 |  | 31.6 µM (active) |
| O=C(c1ccc2c(c1)OCCO2)C1CCN(S(=O)(=O)c2cccc(F)c2)CC1 | 17.6% |  |
| O=C(c1ccccc1-c1ccccc1)N1CCOCC1 | 8.37% |  |
| NS(=O)(=O)c1ccc(CCNC(=O)Nc2ccc(Cl)cc2)cc1 |  | inactive |

| SMILES | activity change, negative = inhibition | Potency |
| --- | --- | --- |
| CN(C)CCCn1c(N)c(C#N)c2nc(C#N)c(C#N)nc21 |  | 25.1 µM (active) |
| c1ccc(CSCCc2ccncc2)cc1 | 1.7% [at 11.4 µM] |  |
| O=C(Nc1ccccc1)Nc1ccccc1C(=O)NCc1ccco1 | 0.806% |  |
| Cc1cc(N(C)C)cc(C)[n+]1[O-] | -0.103% |  |
| COc1cc2cc(CN(CCN3CCCC3)C(=O)Nc3ccccc3Cl)c(=O)[nH]c2cc1OC |  | 25.1 µM (active) |
| Cc1cc(=O)[nH]c(SCc2cc(Cl)ccc2OC(F)F)n1 | -11.7% |  |
| COc1cccc(-c2cc(NCCc3c[nH]c4ccc(OC)cc34)ncn2)c1 | -5.17% |  |
| c1cc(-n2cnnn2)ccc1NC1=NCCC1 | 9.21% |  |
| COc1cc(-c2nc(-c3ccncc3)no2)cc(OC)c1OC | -1.31% |  |
| C/C(O)=C\c1nc(=O)c2c(C)cc(C)nc2n1-c1ccccc1 | -1.92% |  |
| COc1ccc(Br)cc1S(=O)(=O)N1CCN=C1C | 4.44% |  |
| CCOc1ccccc1NC(=O)c1cc(S(=O)(=O)N2CCC3(CC2)OCCO3)ccc1F | 2.01% |  |
| Cc1cc(=O)oc(C)c1C(=O)Nc1cnc2ccccc2c1 | -0.842% |  |
| Nc1ncn(C2OC(CO)C(O)C2O)c(=O)n1 (stereo not drawn) | 3.46% |  |
| COc1ccc(C(=O)Nc2ccc3c(c2)OCO3)cc1OC | 2.82% |  |
| CCn1nnc(NC(=O)c2c(OC)cccc2OC)n1 | 6.62% |  |
| COc1ccccc1Cn1c(=S)[nH]c2cc(C(=O)N3CCN(C)CC3)ccc2c1=O | 0.149% |  |
| Cc1cc(C)cc(C#CC2C=CC(Oc3ccc(C4CCCC4)cc3)C(CO)O2)c1 (stereo not drawn) | 4.3% [at 11.4 µM] |  |
| CCOC(=O)CNC(=O)CSc1nnc(-c2cccc(OC)c2)n1CC | -1.53% |  |
| c1ccc2c(Nc3ccncc3)nc(-c3ccc4c(c3)OCO4)nc2c1 |  | 25.1 µM (active) |
| COc1cc(OC)c2c(c1Cl)OC1(C2=O)C(O)=CC(=O)CC1C (stereo not drawn) | 3.09% |  |
| O=C(C1CCN(S(=O)(=O)Cc2ccccc2)CC1)N1CCCc2ccccc21 | 5.23% |  |
| CC(=O)Nc1ccc(-c2cn3cccnc3n2)cc1 |  | 10 µM (active) |
| COc1cc(OC)c(C(=O)NC2CCCCCC2)cc1OC | -14% |  |
| COc1ccc(C(=O)N/N=C2/C(=O)c3c(C)cc(C)cc3CC2(C)C)cc1 | 12.3% [at 11.4 µM] |  |
| CC1(C)CC(=O)NC=C(c2ccccc2)C1 | -6.53% |  |

| SMILES | activity change, negative = inhibition | Potency |
| --- | --- | --- |
| Cc1ccc2nc(NC3=NCN(CCc4ccccc4)CN3)nc(C)c2c1 | 3.14% |  |
| CC(=O)CC(C)C | 5.18% |  |
| COc1ccc(C2CC(=O)C=C(NCC3CCCO3)C2)cc1 (stereo not drawn) | -5.32% |  |
| CN1CCN(c2cc(=O)n(-c3ccc(Cl)cc3)c(=O)[nH]2)CC1 | -5.62% |  |
| CCOc1ccc2nc(NCCNS(=O)(=O)c3ccccc3)c(C#N)cc2c1 |  | 25.1 µM (active) |
| CN(CCc1ccccn1)S(=O)(=O)c1ccc2c3c(cccc13)C(=O)N2 |  | 31.6 µM (active) |
| COc1ccccc1N1CCN(C(=O)c2cc3c(-c4ccc(Cl)cc4)nn(C)c3s2)CC1 | -6.74% |  |
| CC1Cn2c(nnc2-c2cccs2)S1 (stereo not drawn) | -1.46% |  |
| CCCOC(=O)Cc1c(O)c2ccccc2[nH]c1=O |  | 31.6 µM (active) |
| CCOC(=O)c1cc(-c2ccc(Cl)s2)nc2c1c(C)nn2C |  | 31.6 µM (active) |
| CCCc1[nH]nc2c1C(c1ccc(OC(=O)c3ccco3)cc1)C(C#N)=C(N)O2 (stereo not drawn) | 3.66% |  |
| COc1ccc(-c2c3c(=O)n(C)c(=O)n(C)c3cn2-c2cccc(OC)c2)cc1 | 3.18% |  |
| COc1ccc(Cn2cccc(NC(=O)Nc3ccc(C#N)cc3)c2=O)cc1 |  | 15.8 µM (active) |
| COc1ccc(N2C(=O)c3cccc4cccc(c34)C2=O)nn1 |  | 31.6 µM (active) |
| CCOC(=O)CSC1=C(C#N)C(c2ccco2)C(C(=O)OCc2ccccc2)=C(C)N1 (stereo not drawn) | 32.8% |  |
| CC(C)(C)NCC[C@@H](O)c1cc(C(F)(F)F)nc2c(C(F)(F)F)cccc12 | 3.93% [at 11.4 µM] |  |
| CCOC(=O)C1=C(C)NC(=O)N(C(C)=O)C1c1ccc(Cl)cc1 (stereo not drawn) | -3.44% |  |
| CC(C)c1ccc(OCC(O)Cn2cnc3ccccc32)cc1 (stereo not drawn) | -11% |  |
| CC(=O)N1[C@H](C)C=C[C@]1(Cc1ccccc1)C(=O)NCc1ccccn1 | -2.62% |  |
| O=C(Nc1cccc(NC(=O)N2CCN(c3ccccc3)CC2)c1)N1CCN(c2ccccc2)CC1 | -8.85% |  |
| CC(C)CC1(C(=O)NCc2ccccn2)C=CCN1C(=O)c1ccccc1 (stereo not drawn) | 4.19% |  |
| CCC1=C/C(=C\c2ccc3c(c2)OCO3)C(=O)S1 |  | 25.1 µM (active) |
| COc1cccc(N2CCN(C3CC(=O)N(c4ccc(Cl)cc4)C3=O)CC2)c1 (stereo not drawn) | -12.5% |  |
| Cc1ccc(CNC(=O)C2CCCN(S(C)(=O)=O)C2)cc1 (stereo not drawn) | 6.68% |  |
| O=C(O)c1ccc(COc2c(F)c(F)cc(F)c2F)o1 | 0.716% |  |
